# Data reported in PubChem BioAssay (EPA / NIEHS).
# Results filed as inconclusive are left out. The source made the active and inactive calls. Rule for the calls, unless noted: active = hit-call score of the fitted dose curve at least 0.9, where 1 is the maximum; inconclusive = response in the unintended direction; inactive = score below 0.9.
# Molecular target: Estrogen receptor (Homo sapiens) (UniProt P03372)
# Test: ATG_ERa_TRANS: Attagene TRANS-FACTORIAL HepG2 Assay for human Estrogen Receptor alpha (ERa) (AID 2282970)
# Details: HepG2 Attagene TRANS ERa GAL4 reporter, mRNA
# Procedure, shortened: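 After 24 h of compound treatment, RNA from HepG2 cells bearing transfected GAL4-UAS reporter constructs is converted to cDNA, amplified and fluorescently labelled. Capillary electrophoresis resolves the ERa-linked reporter; DMSO serves as negative control.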
# Sequence of Estrogen receptor (Homo sapiens) (P03372 whole entry, looked up): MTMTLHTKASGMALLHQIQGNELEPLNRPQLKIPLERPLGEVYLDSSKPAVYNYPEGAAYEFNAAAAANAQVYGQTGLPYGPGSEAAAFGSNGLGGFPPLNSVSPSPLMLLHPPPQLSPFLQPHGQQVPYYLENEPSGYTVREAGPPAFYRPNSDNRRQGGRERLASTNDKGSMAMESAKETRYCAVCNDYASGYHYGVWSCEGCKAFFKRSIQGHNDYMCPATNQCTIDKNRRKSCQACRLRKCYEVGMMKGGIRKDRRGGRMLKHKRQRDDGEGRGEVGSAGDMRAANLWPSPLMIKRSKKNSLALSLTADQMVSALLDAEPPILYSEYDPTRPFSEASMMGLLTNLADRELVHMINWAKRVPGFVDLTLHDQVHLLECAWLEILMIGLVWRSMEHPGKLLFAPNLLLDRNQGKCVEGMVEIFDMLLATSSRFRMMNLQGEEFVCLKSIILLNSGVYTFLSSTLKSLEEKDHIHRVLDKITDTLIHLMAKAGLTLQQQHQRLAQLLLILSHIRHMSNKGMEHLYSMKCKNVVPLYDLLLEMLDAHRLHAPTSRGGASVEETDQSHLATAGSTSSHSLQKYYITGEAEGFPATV
SMILES,outcome,AC50
CC[C@H](C)[C@H]1O[C@]2(C=C[C@@H]1C)C[C@@H]1C[C@@H](C/C=C(\C)[C@@H](O[C@H]3C[C@H](OC)[C@@H](O[C@H]4C[C@H](OC)[C@@H](NC)[C@H](C)O4)[C@H](C)O3)[C@@H](C)/C=C/C=C3\CO[C@@H]4[C@H](O)C(C)=C[C@@H](C(=O)O1)[C@]34O)O2,inactive,–
COP(=O)(OC)SCn1c(=O)oc2cc(Cl)cnc21,inactive,–
Cc1cc(C2CC2)nc(Nc2ccccc2)n1,inactive,–
CCc1cccc(CC)c1N(COC)C(=O)CCl,inactive,–
Nc1c(Cl)cc([N+](=O)[O-])cc1Cl,–,50 µM (active)
O=[N+]([O-])c1cc(C(F)(F)F)c(Cl)c([N+](=O)[O-])c1Nc1ncc(C(F)(F)F)cc1Cl,inactive,–
CNC(=O)Oc1cccc2c1OC(C)(C)O2,inactive,–
CSc1nc(NC(C)C)nc(NC(C)C)n1,inactive,–
CNC(=O)ON=C(SC)C(=O)N(C)C,inactive,–
CCCCOC(=O)[C@@H](C)Oc1ccc(Oc2ccc(C#N)cc2F)cc1,inactive,–

# Molecular target: X-box-binding protein 1 (Homo sapiens) (UniProt P17861)
# Sequence (P17861 whole entry, looked up): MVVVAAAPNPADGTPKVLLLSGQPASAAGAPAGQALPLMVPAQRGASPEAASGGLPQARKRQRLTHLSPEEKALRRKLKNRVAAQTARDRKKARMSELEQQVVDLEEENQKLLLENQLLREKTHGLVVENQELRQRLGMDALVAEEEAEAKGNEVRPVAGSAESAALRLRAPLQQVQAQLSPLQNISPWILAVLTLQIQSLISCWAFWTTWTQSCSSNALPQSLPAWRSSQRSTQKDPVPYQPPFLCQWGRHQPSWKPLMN
# Test: ATG_Xbp1_CIS: Attagene CIS-FACTORIAL HepG2 Assay for human X-box Binding Protein 1 (XBP1) (AID 2282972; active = hit-call score of the fitted dose curve at least 0.9, where 1 is the maximum; inactive = score below 0.9)
# Details: HepG2 XBP1 cis-element reporter, Attagene multiplex; actives raise or lower the signal
# Procedure, shortened: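 HepG2 cells transiently transfected with cis-regulated multiple reporter transcription units; endogenous transcription factor activity measured 24 hours after chemical dosing. Reporter mRNA quantified by RT-PCR, 6-FAM primer extension, HpaI digestion and capillary electrophoresis; bidirectional fitting versus DMSO.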
SMILES,outcome,AC50
CC[C@H](C)[C@H]1O[C@]2(C=C[C@@H]1C)C[C@@H]1C[C@@H](C/C=C(\C)[C@@H](O[C@H]3C[C@H](OC)[C@@H](O[C@H]4C[C@H](OC)[C@@H](NC)[C@H](C)O4)[C@H](C)O3)[C@@H](C)/C=C/C=C3\CO[C@@H]4[C@H](O)C(C)=C[C@@H](C(=O)O1)[C@]34O)O2,inactive,–
CON=C(C(=O)OC)c1ccccc1CON=C(C)c1cccc(C(F)(F)F)c1,inactive,–
CC(COc1ccc(Oc2ccccc2)cc1)Oc1ccccn1 (stereo not given),inactive,–
CCCCN(CC)c1c([N+](=O)[O-])cc(C(F)(F)F)cc1[N+](=O)[O-],inactive,–
CCc1cnc(C2=NC(C)(C(C)C)C(=O)N2)c(C(=O)O)c1 (stereo not given),inactive,–
COc1cc(OC)nc(Sc2cccc(Cl)c2C(=O)O)n1,inactive,–
COP(=O)(NC(C)=O)SC (stereo not given),inactive,–
COP(=O)(OC)SCn1c(=O)oc2cc(Cl)cnc21,inactive,–
CC(C)N(C(=O)SCC(Cl)=C(Cl)Cl)C(C)C,inactive,–
Cc1cc(C2CC2)nc(Nc2ccccc2)n1,–,31.6 µM (active)
C#CC(C)(C)NC(=O)c1cc(Cl)cc(Cl)c1,inactive,–
Cc1ccn2nc(S(=O)(=O)Nc3c(F)cccc3F)nc2n1,inactive,–
CCc1cccc(C)c1N(C(=O)CCl)C(C)COC (stereo not given),inactive,–
CCc1cccc(CC)c1N(COC)C(=O)CCl,inactive,–
CCOP(=O)(SC(C)CC)N1CCSC1=O (stereo not given),inactive,–
CCOP(=S)(Oc1cnc(C(C)(C)C)nc1)OC(C)C (stereo not given),inactive,–
CCCSP(=O)(OCC)Oc1ccc(Br)cc1Cl (stereo not given),–,1.31 µM (active)
Nc1c(Cl)cc([N+](=O)[O-])cc1Cl,–,50 µM (active)

SMILES,outcome,AC50
CCCSP(=O)(OCC)SCCC,inactive,–
O=[N+]([O-])c1cc(C(F)(F)F)c(Cl)c([N+](=O)[O-])c1Nc1ncc(C(F)(F)F)cc1Cl,inactive,–
CCC(CC)Nc1c([N+](=O)[O-])cc(C)c(C)c1[N+](=O)[O-],inactive,–
CNc1cnn(-c2cccc(C(F)(F)F)c2)c(=O)c1Cl,inactive,–
CNC(=O)Oc1cccc2c1OC(C)(C)O2,–,33.2 µM (active)
CCOP(=S)(OCC)OC(Cl)C(Cl)(Cl)Cl (stereo not given),inactive,–
CCC(=O)Nc1ccc(Cl)c(Cl)c1,inactive,–
CSc1nc(NC(C)C)nc(NC(C)C)n1,inactive,–
CCOP(=O)(NC(C)C)Oc1ccc(SC)c(C)c1 (stereo not given),inactive,–
CCCOc1nn(C(=O)NS(=O)(=O)c2ccccc2C(=O)OC)c(=O)n1C,inactive,–
CCCCSP(=O)(SCCCC)SCCCC,inactive,–
N#CSCSC#N,inactive,–
C#CCC1=C(C)C(OC(=O)C2C(C=C(C)C)C2(C)C)CC1=O (stereo not given),–,84.6 µM (active)
COP(=O)(OC)C(O)C(Cl)(Cl)Cl (stereo not given),–,39.7 µM (active)
CC1(C(=O)Nc2ccc(O)c(Cl)c2Cl)CCCCC1,inactive,–
CNC(=O)ON=C(SC)C(=O)N(C)C,–,40.5 µM (active)
CCCCOC(=O)[C@@H](C)Oc1ccc(Oc2ccc(C#N)cc2F)cc1,inactive,–

# Molecular target: Androgen receptor (Homo sapiens) (UniProt P10275)
# Sequence (P10275 whole entry, looked up): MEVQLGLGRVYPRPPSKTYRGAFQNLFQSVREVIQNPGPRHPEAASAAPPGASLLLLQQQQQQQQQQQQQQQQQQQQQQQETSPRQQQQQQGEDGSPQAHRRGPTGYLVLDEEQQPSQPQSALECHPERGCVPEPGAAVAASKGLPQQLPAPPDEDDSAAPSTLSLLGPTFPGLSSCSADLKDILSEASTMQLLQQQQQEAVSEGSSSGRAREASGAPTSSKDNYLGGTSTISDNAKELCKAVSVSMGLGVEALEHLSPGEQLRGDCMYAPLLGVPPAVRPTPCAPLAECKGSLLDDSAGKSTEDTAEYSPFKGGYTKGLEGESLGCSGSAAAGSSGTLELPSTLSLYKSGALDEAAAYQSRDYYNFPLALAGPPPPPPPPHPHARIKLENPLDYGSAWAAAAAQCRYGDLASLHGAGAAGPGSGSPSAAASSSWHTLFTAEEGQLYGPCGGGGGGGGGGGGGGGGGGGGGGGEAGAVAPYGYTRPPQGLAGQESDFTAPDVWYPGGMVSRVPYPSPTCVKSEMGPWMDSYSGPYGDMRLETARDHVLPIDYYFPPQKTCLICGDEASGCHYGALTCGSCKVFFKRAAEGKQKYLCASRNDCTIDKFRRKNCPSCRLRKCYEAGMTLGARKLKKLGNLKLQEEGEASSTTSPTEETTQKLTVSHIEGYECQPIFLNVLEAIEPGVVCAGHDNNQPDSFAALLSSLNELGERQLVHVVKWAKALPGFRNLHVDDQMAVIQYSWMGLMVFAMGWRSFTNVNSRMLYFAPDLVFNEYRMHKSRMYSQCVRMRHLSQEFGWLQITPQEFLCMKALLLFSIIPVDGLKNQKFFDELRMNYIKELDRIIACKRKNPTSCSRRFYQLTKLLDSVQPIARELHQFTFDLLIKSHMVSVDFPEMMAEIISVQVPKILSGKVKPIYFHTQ
# Test: ATG_AR_TRANS: Attagene TRANS-FACTORIAL HepG2 Assay for human Androgen Receptor (AR) (AID 2282973)
# Details: HepG2 Attagene TRANS-FACTORIAL AR reporter transcription
# Procedure, shortened: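 Readout is reporter transcript abundance, quantified by fluorescent RT-PCR products separated on capillary electrophoresis. Human HepG2 liver cells carried transiently transfected NR-Gal4 chimera plus GAL4-UAS reporter constructs and were dosed for 24 h; activity scored upward versus DMSO.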
row,SMILES,outcome
1,COP(=O)(OC)SCn1c(=O)oc2cc(Cl)cnc21,inactive
2,CCc1cccc(CC)c1N(COC)C(=O)CCl,inactive
3,CCC(=O)Nc1ccc(Cl)c(Cl)c1,inactive
4,CCOP(=O)(NC(C)C)Oc1ccc(SC)c(C)c1 (stereo not given),inactive
5,N#CSCSC#N,inactive

# Test system: not listed separately
# Test: ATG_M_19_TRANS: Attagene TRANS-FACTORIAL HepG2 Assay for M19 Transcription Factor (Internal Marker) (AID 2282974)
# Details: HepG2 Attagene TRANS-FACTORIAL M19 internal marker reporter
# Procedure, shortened: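 24 h chemical exposure of transiently transfected HepG2 (MRTU library). RNA → oligo(dT) RT → PCR → 6-FAM labelling → HpaI cut → CE fluorescence. Positive-direction fit vs DMSO baseline; background internal-marker readout.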
row,SMILES,outcome
1,CC[C@H](C)[C@H]1O[C@]2(C=C[C@@H]1C)C[C@@H]1C[C@@H](C/C=C(\C)[C@@H](O[C@H]3C[C@H](OC)[C@@H](O[C@H]4C[C@H](OC)[C@@H](NC)[C@H](C)O4)[C@H](C)O3)[C@@H](C)/C=C/C=C3\CO[C@@H]4[C@H](O)C(C)=C[C@@H](C(=O)O1)[C@]34O)O2,inactive
2,CON=C(C(=O)OC)c1ccccc1CON=C(C)c1cccc(C(F)(F)F)c1,inactive
3,COP(=O)(OC)SCn1c(=O)oc2cc(Cl)cnc21,inactive
4,C#CC(C)(C)NC(=O)c1cc(Cl)cc(Cl)c1,inactive
5,CCc1cccc(C)c1N(C(=O)CCl)C(C)COC (stereo not given),inactive
6,CCc1cccc(CC)c1N(COC)C(=O)CCl,inactive
7,CCOP(=O)(SC(C)CC)N1CCSC1=O (stereo not given),inactive
8,Nc1c(Cl)cc([N+](=O)[O-])cc1Cl,inactive
9,CCCSP(=O)(OCC)SCCC,inactive
10,O=[N+]([O-])c1cc(C(F)(F)F)c(Cl)c([N+](=O)[O-])c1Nc1ncc(C(F)(F)F)cc1Cl,inactive
11,CCC(CC)Nc1c([N+](=O)[O-])cc(C)c(C)c1[N+](=O)[O-],inactive
12,CCC(=O)Nc1ccc(Cl)c(Cl)c1,inactive
13,CSc1nc(NC(C)C)nc(NC(C)C)n1,inactive
14,CCOP(=O)(NC(C)C)Oc1ccc(SC)c(C)c1 (stereo not given),inactive
15,CCCOc1nn(C(=O)NS(=O)(=O)c2ccccc2C(=O)OC)c(=O)n1C,inactive
16,CCCCSP(=O)(SCCCC)SCCCC,inactive
17,N#CSCSC#N,inactive
18,COP(=O)(OC)C(O)C(Cl)(Cl)Cl (stereo not given),inactive
19,CNC(=O)ON=C(SC)C(=O)N(C)C,inactive
20,CCCCOC(=O)[C@@H](C)Oc1ccc(Oc2ccc(C#N)cc2F)cc1,inactive
